Only a selection was taken, and hits are over-represented in it overall.
S1P2 blocker: blocks the human S1P2 receptor; O95136; cell-based S1P2 antagonist assay, inhibition at 5 uM; inhibition, % at 5 µM; hit rate 0.21% among 97,000; in the data active = inhibition above about 45%;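 note: CRE beta-lactamase reporter cells expressing human S1P2 stimulated with S1P; 0% = agonist at EC80 alone and 100% = agonist plus reference antagonist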
Target sequence (O95136 whole entry, looked up): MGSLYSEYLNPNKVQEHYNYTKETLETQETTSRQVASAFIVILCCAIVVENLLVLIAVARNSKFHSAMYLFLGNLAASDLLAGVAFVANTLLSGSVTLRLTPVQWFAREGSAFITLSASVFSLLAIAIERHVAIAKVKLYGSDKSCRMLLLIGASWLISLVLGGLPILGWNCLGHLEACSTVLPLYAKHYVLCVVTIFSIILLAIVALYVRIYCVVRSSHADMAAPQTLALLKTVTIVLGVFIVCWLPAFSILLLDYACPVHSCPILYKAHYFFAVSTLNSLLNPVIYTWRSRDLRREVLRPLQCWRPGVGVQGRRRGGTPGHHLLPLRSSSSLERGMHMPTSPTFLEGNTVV
GALR2 antag: antagonists of human galanin receptor 2 (GALR2); hit rate 0.39% among 140,000; AID 828; GALR2-expressing cells, antagonist mode; O43603; inhibition, % at 4 µM; in the data active = inhibition above about 27%;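 note: cells stimulated with galanin 1-16 at roughly its EC80; 0% = agonist challenge control and 100% = basal control without agonist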
GALR2 agonist: agonists of human galanin receptor 2 (GALR2); hit rate 0.48% among 140,000; GALR2-expressing cells, agonist activation read-out; O43603; activation, % (test concentration not listed); in the data active = activation above about 5%, passing the limit was not always enough;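 note: 0% = vehicle buffer wells and 100% = reference agonist at full effect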
PostGolgi yeast: growth inhibition of a yeast mutant, post-Golgi transport screen. post-Golgi transport phenotypic cell assay. inhibition, % at 10 µM. hit rate 0.9% among 98,000. AID 739;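 note: yeast cells grown in 1536-well plates; yeast grown about 18 h at 30C before absorbance read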
PostGolgi ctrl: yeast control strain growth, post-Golgi counter-screen. hit rate 5% among 98,000. inhibition, % at 10 µM. AID 738. efflux-deficient yeast background strain, growth absorbance A615, 16 h
S1P2 ag: S1P2 (human) receptor agonism. O95136. S1P2-expressing cell line, agonist reporter read-out. activation, % at 4.5 µM. hit rate 0.46% among 97,000. AID 729; in the data active = activation above about 16%;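 note: 0% = vehicle low control and 100% = maximal reference agonist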
* = called active by the depositor. Cut-off read from the data, not from the text of the source, unless noted: active = inhibition above about 30%; inactive = the rest.

For CC(=O)c1ccc(NC(=O)c2cccs2)cc1 the results were S1P2 blocker -10, GALR2 antag -3, GALR2 agonist -2, PostGolgi yeast -5, PostGolgi ctrl 2 and S1P2 ag -1.
Cc1cccc(NS(=O)(=O)c2ccc3c(c2)Cc2cc(S(=O)(=O)Nc4cccc(C)c4C)ccc2-3)c1C was read as GALR2 antag -1 and GALR2 agonist -1.
COc1ccc(-c2nn(-c3ccccc3)cc2/C=N/NC(=O)c2ccc(Br)o2)cc1 was read as S1P2 blocker 47*, GALR2 antag -1, GALR2 agonist -1, PostGolgi yeast 1, PostGolgi ctrl 15 and S1P2 ag -5.
For C=CCc1cccc2cc(C(=O)OCC(=O)c3ccccc3)c(=O)oc12 the results were S1P2 blocker 12, GALR2 antag -6, GALR2 agonist -4, PostGolgi yeast -3, PostGolgi ctrl 7 and S1P2 ag -13.
For CCN1c2ccccc2-c2nc3ccccc3n2C1c1ccccn1 (configuration not stated) the results were S1P2 blocker -13, GALR2 antag -4, GALR2 agonist 0, PostGolgi yeast -9, PostGolgi ctrl 40* and S1P2 ag 3.
Cc1ccc(NC(=O)c2cc([N+](=O)[O-])ccc2NCc2cccnc2)cc1 was read as S1P2 blocker 2, GALR2 antag -1, GALR2 agonist -2, PostGolgi yeast -4, PostGolgi ctrl 5 and S1P2 ag -5.
Screening O=C(Nc1ccc2cn[nH]c2c1)c1ccc(Cl)c(S(=O)(=O)N2CCOCC2)c1 returned GALR2 antag 7 and GALR2 agonist -1.
For Cc1nc2cc(-c3ccc(Cl)cc3)nn2c(C)c1CCC(=O)NCc1ccco1 the results were S1P2 blocker 7, GALR2 antag 20, GALR2 agonist -2, PostGolgi yeast 14, PostGolgi ctrl 32* and S1P2 ag -9.
For CCn1c(SCC(=O)NCc2ccccc2)nc2ccccc2c1=O the results were S1P2 blocker -14, GALR2 antag 4, GALR2 agonist 0, PostGolgi yeast 2, PostGolgi ctrl 7 and S1P2 ag -6.
O=C1CCCC2=C1C(c1ccccc1)C1C(=O)c3ccccc3C1=N2 (configuration not stated) was read as GALR2 antag -14 and GALR2 agonist 0.
`O=C(NCc1ccc2c(c1)OCO2)c1ccc(-c2ccc(Cl)cc2)o1` gave S1P2 blocker 8, GALR2 antag -4, GALR2 agonist -2, PostGolgi yeast 16, PostGolgi ctrl 70* and S1P2 ag -2.
For COC(=O)c1c(NC(=O)c2ccoc2C)sc2c1CCC2 the results were S1P2 blocker -9, GALR2 antag 4, GALR2 agonist -1, PostGolgi yeast 8, PostGolgi ctrl 8 and S1P2 ag -4.
`CC(=O)c1nc2ccccc2n1S(=O)(=O)c1ccc(C)cc1` gave S1P2 blocker 13, GALR2 antag 7, GALR2 agonist 0, PostGolgi yeast 8, PostGolgi ctrl 40* and S1P2 ag -10.
Cc1ccc(-c2nc(N)sc2CC(=O)OCC(=O)NCC2CCCO2)cc1 (configuration not stated) was read as GALR2 antag 7 and GALR2 agonist 0.
C=CCSc1nnc2c(n1)OC(c1c(C)[nH]n(-c3ccccc3)c1=O)Nc1ccccc1-2 (configuration not stated) was read as S1P2 blocker -9, GALR2 antag 5, GALR2 agonist -3, PostGolgi yeast 3, PostGolgi ctrl 40* and S1P2 ag -3.
Screening COc1ccc(-c2cc(C(F)(F)F)nc(S(C)(=O)=O)n2)cc1 returned S1P2 blocker -13, GALR2 antag 11, GALR2 agonist -1, PostGolgi yeast 68*, PostGolgi ctrl 62* and S1P2 ag -13.
CNC(=O)NC(=O)COC(=O)c1ccc(-n2c(C)ccc2C)cc1 was read as GALR2 antag -5 and GALR2 agonist 1.
`O=c1c2cc(F)ccc2[nH]c(=S)n1CCCN1CCOCC1` gave S1P2 blocker -14, GALR2 antag -2, GALR2 agonist -1, PostGolgi yeast -1, PostGolgi ctrl 1 and S1P2 ag -8.
For CN1CCN(CC(=O)N(Cc2c(C#N)c3ccccc3n2C)c2ccccc2)CC1 the results were S1P2 blocker 7, GALR2 antag -4, GALR2 agonist -1, PostGolgi yeast 1, PostGolgi ctrl 34* and S1P2 ag -4.
For Cc1ccc2nc(-c3ccc(O)cc3)c(Nc3ccc4c(c3)OCCO4)n2c1 the results were S1P2 blocker 5, GALR2 antag -6, GALR2 agonist 1, PostGolgi yeast -1, PostGolgi ctrl 3 and S1P2 ag -5.
`CCc1ccc(OCC(=O)N/N=C\c2ccco2)c([N+](=O)[O-])c1` gave GALR2 antag -20 and GALR2 agonist 1.
Cc1ccc(Nc2cc(C)nc3nnnn23)cc1 was read as S1P2 blocker 18, GALR2 antag 2, GALR2 agonist -1, PostGolgi yeast -12, PostGolgi ctrl 15 and S1P2 ag -5.
Screening CCCC(CCC)=NNC(=O)CN(Cc1ccccc1)S(=O)(=O)c1ccccc1 returned GALR2 antag 0 and GALR2 agonist 1.
COc1cccc(-c2nc(N3CCC(C)CC3)c3ccccc3n2)c1O was read as S1P2 blocker -35, GALR2 antag 6, GALR2 agonist -1, PostGolgi yeast 0, PostGolgi ctrl 72* and S1P2 ag 0.
For Oc1cnn(-c2ccccc2)c1 the results were S1P2 blocker -11, GALR2 antag 2, GALR2 agonist 0, PostGolgi yeast -7, PostGolgi ctrl 32* and S1P2 ag -9.
For OC(COc1ccc2cc(Br)ccc2c1)CN1CCN(c2ccccn2)CC1 (configuration not stated) the results were S1P2 blocker -12, GALR2 antag 5, GALR2 agonist 0, PostGolgi yeast 0, PostGolgi ctrl 37* and S1P2 ag -7.
For CCOC(=O)c1cnc2ccc(C)cc2c1Sc1ccccc1 the results were S1P2 blocker 4, GALR2 antag -4, GALR2 agonist -1, PostGolgi yeast 3, PostGolgi ctrl 31* and S1P2 ag -2.
For Cc1oc(-c2ccc(Cl)cc2)nc1CN1CCC(C(=O)N2CCN(Cc3ccccc3)CC2)CC1 the results were S1P2 blocker 43, GALR2 antag -10, GALR2 agonist 0, PostGolgi yeast -13, PostGolgi ctrl 33* and S1P2 ag -8.
`O=[N+]([O-])c1cc(C(F)(F)F)ccc1NCCc1c[nH]c2ccccc12` gave GALR2 antag 3 and GALR2 agonist -2.
NC(=O)C1CCN(C(=O)COc2ccc(S(=O)(=O)NCc3ccccc3)cc2Cl)CC1 was read as GALR2 antag 6 and GALR2 agonist -2.
`COC(=O)CN1C(=S)N(Cc2ccccc2)C(=O)C1CC(=O)Nc1ccc(Br)cc1` (configuration not stated) gave S1P2 blocker 15, GALR2 antag 9, GALR2 agonist -3, PostGolgi yeast -1, PostGolgi ctrl 79* and S1P2 ag -5.

Screening data as filed in PubChem.
